From ChEMBL document CHEMBL3988442, “University of Dundee, Small-Polar-MMV Screening Library” (2021)
Hit rate of the full screen: of about 48,000 compounds, about 13,000 (27%) showed an effect of 50% or more. This is one part of the list.

The compounds below were run on Wolbachia pipientis (assay: Anti-Wolbachia Cell-Based Screen). Details: 5 µM.
Type: functional
Design: scale not given: in the data most compounds retested in dose-response had high values

Row | SMILES | Percent Effect
1 | CCn1nc(CC(C)C)cc1C(=O)N1CCC(n2cnnc2)CC1 | 19.79%
2 | CCc1nnsc1C(=O)N1CCN(CC(O)C(C)(C)C)CC1 (centres undefined) | 3.041%
3 | O=C(C1CCOCC1)N1C[C@@H]2CN(Cc3ccsc3)CCO[C@@H]2C1.O=C(O)C(F)(F)F | 4.767%
4 | O=C(CCc1ccccn1)NC1CCCN(C2Cc3ccccc3C2)C1 (centres undefined) | 4.048%
5 | NC1C=C(C(F)(F)F)NC=C1c1ccc(Cl)cc1 (centres undefined) | 102.6%
6 | COCC(=O)NCCC(=O)N1CCN(S(=O)(=O)c2cccc(Br)c2)CC1 | 2.832%
7 | CC[C@H]1N(Cc2ccco2)CCC[C@]12CCC(=O)N2C | 102.2%
8 | CCn1ncnc1CN1CCC(CNC(=O)c2cccc(C)c2)C1 (centres undefined) | 94.27%
9 | NC(=O)N1CCCC(C(=O)NCc2noc(Cc3ccccc3)n2)C1 (centres undefined) | 9.14%
10 | O=S(=O)(C1CC1)N1CCc2ncnc(-c3ccsc3)c2CC1 | -15.04%
11 | COc1cc(S(=O)(=O)N2CCc3ccc(F)cc32)cc(C(=O)O)c1OC | -3.468%
12 | Cl.c1cc(CNCc2ccnc(N3CCCC3)c2)c2c(c1)OCCO2 | 3.03%
13 | Cc1nnn2c1COCC(CNCc1nccs1)C2.O=C(O)C(F)(F)F (centres undefined) | -0.1911%
14 | CNS(=O)(=O)c1cccc(CNC(=O)c2c(C)oc(C)c2C)c1 | 20.61%
15 | O=C(O)CCc1cc2n(n1)CCCN(C(=O)c1ccc(Cl)s1)C2 | -14.6%
16 | Cc1nc2c(c(N3CC=CC3)n1)CCN(c1ncccc1C(N)=O)CC2 | -4.106%
17 | O=c1cc(Cn2cncn2)nc2n1CCCN(CC1CC1)C2 | -9.621%
18 | COc1ccc(NC(=O)CCC2CCCN(Cc3ncon3)C2)c(C)c1 (centres undefined) | 0.05921%
19 | CN(C)c1cc(C(=O)N2CCCC(n3cccn3)C2)ccn1 (centres undefined) | -2.177%
20 | Cc1cn2nc(N3CCCC3C(=O)N3CCOCC3)sc2n1 (centres undefined) | -18.11%
21 | CCCN1CCCn2nc(CNS(=O)(=O)c3cccc(C#N)c3)cc2C1 | 3.103%
22 | CCn1ncnc1CN1CCC(CNC(=O)c2cccnc2O)C1 (centres undefined) | 102.6%
23 | CSCCN1CCC(NC(=O)OC(C)(C)C)CC1 | -0.645%
24 | CN(CCCc1cnn(C)c1)C(=O)C1COc2ccccc2C1 (centres undefined) | -12.29%
25 | Cc1ccc(C(=O)NC2CCCN(C)C2)c(=O)[nH]1 (centres undefined) | 91.25%
26 | O=C1CO[C@@H]2CN(C(=O)CCc3ccccc3)C[C@H]2N1 | -22.36%
27 | Cc1ccc(NC(=O)Cn2ccc3c(=O)n(C)ccc32)cc1F | 136.8%

Row | SMILES | Percent Effect
28 | Cc1cccc(CNC(Cc2ccsc2)c2nc(C)c(C)s2)n1.Cl (centres undefined) | 125.8%
29 | CN(C)C(=O)NCc1ncn2c1CN(S(C)(=O)=O)CCC2 | 2.726%
30 | CCC(CC)NC(=O)Cn1nc(C)nc1-c1ccccc1 | 0.4964%
31 | CC(C)Nc1ncnc2c1CCN(Cc1ccoc1)CC2 | 96.99%
32 | COc1ccccc1OCCNC(=O)NCC(C)C | -1.191%
33 | Cc1cc(C(=O)N2CCc3[nH]cnc3C2C(=O)O)c(-c2ccccc2)o1 (centres undefined) | -20.72%
34 | CC(C)Cc1noc(CNc2ccccc2CC(=O)N(C)C)n1 | 7.405%
35 | Cc1nn(C)c(C)c1C1COCCN1C(=O)c1n[nH]c2ccccc12 (centres undefined) | 16.5%
36 | Cc1ncsc1C(=O)NCCN1CCCCCC1=O | 95.46%
37 | Cc1ccc(=O)n(CC2(O)CCN(Cc3cnc(C)nc3)CC2)n1 | -9.776%
38 | CC(=O)Nc1nc(C2CCN(C(=O)Cc3ccccc3)CC2)cs1 | 87.03%
39 | CC(=O)N1CCCN(C(=O)CCc2c(C)noc2C)CC1 | -13.07%
40 | O=C(NCC1CCCO1)C1CCN(Cc2nc(C3CC3)no2)CC1 (centres undefined) | 8.427%
41 | CCN(Cc1cccc2c1OCO2)CC1CCCO1 (centres undefined) | -5.577%
42 | O=C(NCCN1CCCc2ccccc21)c1scnc1Cl | 4.891%
43 | NC(=O)c1csc(N2CCCC(c3nc4ccccc4[nH]3)C2)n1 (centres undefined) | 1.485%
44 | COCCN1CCN(S(=O)(=O)c2ccccc2)Cc2cccnc21.O=C(O)C(F)(F)F | 100.4%
45 | O=C(O)C(F)(F)F.O=C(O)C(F)(F)F.O=C(O)c1c(-c2ccncc2)ncc2c1CCN(CC1CCOC1)C2 (centres undefined) | 92.6%
46 | Cn1cnc2c1C(COCC1CC1)CN(c1ncccn1)C2.O=C(O)C(F)(F)F.O=C(O)C(F)(F)F (centres undefined) | 100.9%
47 | Cc1nc(N2CCOCC2)nc2c1COCC21CCN(CC2CC2)C1.O=C(O)C(F)(F)F (centres undefined) | 1.071%
48 | O=C(N[C@H]1CCCC[C@@H]1O)c1ccc2nc(-c3ccccc3)[nH]c2c1 | 121.7%
49 | O=C(O)C(F)(F)F.O=C(O)C(F)(F)F.c1cc(CN2CCc3ncnc(C4CCOC4)c3CC2)ccn1 (centres undefined) | 0.007603%
50 | COCCO[C@H]1CCN(C(=O)c2cnccn2)[C@H]1Cc1ccncc1 | -26.79%
51 | Cc1cc2cc(CNC3CCN(CC(=O)N(C)C)CC3)oc2cc1C | -4.492%
52 | Cn1ccnc1COc1ccc(NC(=O)CCC2CCCO2)cc1 (centres undefined) | 7.737%
53 | COc1ccccc1NCC(=O)NCc1cc[nH]n1 | 15.35%
54 | COc1ccccc1C(NC(=O)NC1CC1)c1noc(C)n1 (centres undefined) | -18.96%
